Screening data as filed in PubChem.
Only some compounds are listed: those with a hit (about 7.1% of all), similar ones and a draw of the others.
M1 ag = M1 muscarinic receptor agonism; CHO-M1 cells, Fluo-4 calcium fluorescence, agonist mode; active compounds read high; B-score at 10 µM; actives 3% (n = 64,000);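 active means fluorescence rise, raw or as B-score row- and column-corrected plate score, outside the 99.7% band of its plate's samples, either direction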
Pyk2 oligo antag = Pyk2 (human) oligomerization antagonism | Q293 cells, Pyk2 FERM NanoBiT luminescence; active compounds read low | Q14289 | actives 0.83% (n = 99,000) | AID 1347419 | z-score (the deposit names both 25 µM and 10 µM);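 active means Z-score of -3 or lower, scaled per plate to the spread of control and sample wells; inactive means z-score above -3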;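 further: negative z-score means lost luminescence so less FERM oligomerization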
Target sequence (Q14289 whole entry, looked up): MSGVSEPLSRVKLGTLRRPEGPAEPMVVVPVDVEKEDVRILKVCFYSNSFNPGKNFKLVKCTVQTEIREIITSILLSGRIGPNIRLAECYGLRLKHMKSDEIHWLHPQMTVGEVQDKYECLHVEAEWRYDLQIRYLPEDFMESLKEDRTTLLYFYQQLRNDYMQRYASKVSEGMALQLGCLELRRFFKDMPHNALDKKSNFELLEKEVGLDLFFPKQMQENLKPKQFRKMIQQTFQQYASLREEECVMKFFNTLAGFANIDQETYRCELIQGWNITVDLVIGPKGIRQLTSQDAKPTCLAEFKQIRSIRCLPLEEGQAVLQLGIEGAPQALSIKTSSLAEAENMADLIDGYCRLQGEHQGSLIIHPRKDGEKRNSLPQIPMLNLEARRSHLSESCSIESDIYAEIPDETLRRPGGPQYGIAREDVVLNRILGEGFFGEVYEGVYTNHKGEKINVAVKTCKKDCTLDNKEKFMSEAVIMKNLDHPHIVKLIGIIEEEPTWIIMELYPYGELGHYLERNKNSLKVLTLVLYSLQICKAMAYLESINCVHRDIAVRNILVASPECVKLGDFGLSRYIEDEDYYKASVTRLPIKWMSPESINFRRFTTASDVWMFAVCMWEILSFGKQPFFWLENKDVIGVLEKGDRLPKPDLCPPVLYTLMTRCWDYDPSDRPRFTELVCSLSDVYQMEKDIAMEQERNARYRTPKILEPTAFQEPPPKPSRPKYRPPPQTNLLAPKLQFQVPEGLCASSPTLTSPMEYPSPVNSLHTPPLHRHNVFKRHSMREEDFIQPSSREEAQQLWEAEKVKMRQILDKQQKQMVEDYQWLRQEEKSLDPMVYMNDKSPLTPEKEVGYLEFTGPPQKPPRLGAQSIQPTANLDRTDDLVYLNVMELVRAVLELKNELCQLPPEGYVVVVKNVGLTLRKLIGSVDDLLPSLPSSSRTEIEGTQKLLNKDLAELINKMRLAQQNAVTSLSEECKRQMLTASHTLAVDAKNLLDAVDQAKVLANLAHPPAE
M1 antagonist = M1 muscarinic receptor (rat) antagonism; actives 3.4% (n = 64,000); P08482; CHO-M1 cells, Fluo-4 calcium, ACh EC80 antagonist mode; active compounds read low; B-score at 10 µM;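 active means calcium fluorescence response, raw or row-and-column corrected B-score, differing from the plate sample mean either way at a set confidence level, mostly lower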
Cav32 inh = inhibitors of human Cav3.2 T-type calcium channel; O95180; Cav3.2-expressing cells, Fluo-4 calcium fluorescence FDSS; active compounds read low; B-score at 10 µM; actives 4% (n = 100,000);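 active means single-dose well whose peak fluorescence ratio is a statistical outlier from its plate by either plate-standardised score or position-corrected B-score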
* marks the source's active call; other numbers are inactive results; / = no result given.

SMILES | M1 ag | Pyk2 oligo antag | M1 antagonist | Cav32 inh
CC(Oc1c(Cl)cccc1Cl)C1=NCCN1 (centres undefined) | / | / | / | -0.323
CC(=O)Nc1sc2c(c1C(c1ccccc1)N1CCOCC1)CCCC2 (centres undefined) | / | -0.39 | / | -6.26*
CC1CCN(c2nc3c(c(=O)[nH]c(=O)n3C)n2Cc2ccccc2)CC1 | 0.366 | / | -0.408 | -0.698
Cc1c(O)ccc(/C(Cc2ccc3ccccc3n2)=N\O)c1O | / | -2.68 | / | -4.79*
CC(C)Oc1ccc(Cn2c(=O)sc3ccccc32)cc1 | / | -3.28* | / | -2.1
Cn1cccc1Cc1nnc(SCC(=O)Nc2ccc(F)cc2)n1-c1ccc(F)cc1 | -0.0371 | / | -0.0792 | -4.19*
CCOC(=O)Cn1c(=NC(=O)CSC(C)=O)sc2cc(F)ccc21 | / | / | / | -7.51*
CCn1nc(NC(=O)c2ccccn2)c2cc3cc(C)ccc3nc21 | -0.00622 | -1.21 | 1.03 | /
COc1cccc(NC(=O)Nc2ccc3c(c2)N(C)C(=O)CS3)c1 | / | -3.99* | / | -0.767
Cc1ccc(CN(C#N)c2nc(C)cc(C)n2)cc1 | / | -1.69 | / | -1.19
CC1(C)OC(=O)N(c2ccccc2)C12C=Cc1cc(Br)ccc1O2 (centres undefined) | / | -0.65 | / | -6.2*
Cn1cccc1Cc1nnc(SCC(=O)Nc2ccccc2)n1-c1ccc(F)cc1 | -0.933 | / | 0.434 | -7.74*
O=C1C(=O)c2ccc(-c3ccccc3)cc2-c2ccccc21 | / | -4.79* | / | 0.0538
Cc1ccc(-c2nnn(CC(=O)N(Cc3ccco3)C(C(=O)NC(C)(C)C)c3cccs3)n2)o1 (centres undefined) | -1.14 | -0.19 | 0.0824 | -6.33*
CCC(=O)N1C(C(=O)N2CCCC2)CSC1c1ccc(OC)cc1 (centres undefined) | -2.96 | / | 0.153 | /
c1ccc2c(c1)oc1c(N3CCN(Cc4ccc5c(c4)OCO5)CC3)ncnc12 | 0.782 | -1.7 | -2.46 | 0.202
CN1C[C@@H]2C(c3ccc(C(F)(F)F)cc3)C3(c4ccc(C#N)cc4)CC2(C3)[C@H]1c1ccccc1 (some centres undefined) | / | / | / | -1.24
O=c1[nH]c(Nc2nc3ccccc3o2)nc2c1CCCC2 | 0.0962 | -3.26* | 0.236 | 1.07
Cc1ccc(Nc2nc3c(c(=O)[nH]2)CCCC3)cc1 | / | -0.02 | / | -0.416
C=CCn1cnc2c(c1=O)c1nc3ccccc3nc1n2/N=C/c1ccccn1 | 8.09* | -1.47 | -4.12* | /
O=C(NCC(c1cccnc1)N1CCN(c2ccccc2)CC1)OCc1ccccc1 (centres undefined) | 0 | -1.38 | -1.02 | -0.632
CC1=CC(C)(C)N2C(=O)C3(C(C#N)=C(N)Oc4cc(O)ccc43)c3c(C)c(C)cc1c32 (centres undefined) | / | -1.82 | / | -4.05*
COc1ccc(/C=N/n2c(N)nc(-c3ccccc3)c2-c2ccccc2)cc1 | / | -0.44 | / | 0.238
O=C(CN1C(=O)c2ccccc2C1=O)N1CCN(C(=O)c2ccco2)CC1 | / | 0.93 | / | 1.74
COc1ccc(C(=O)N(Cc2ccco2)Cc2cccs2)c(O)c1 | -0.0305 | -0.41 | 0.299 | -4.84*
SMILES | M1 ag | Pyk2 oligo antag | M1 antagonist | Cav32 inh
COc1ccc(Cn2nnnc2C(c2ccccc2)N2CCN(C3CCCC3)CC2)cc1 (centres undefined) | 0.553 | 0.16 | 1.86* | 0.675
CCOC(=O)CSc1nnc(CNc2ccc(Cl)cc2)n1-c1ccccc1 | -1.26 | -0.48 | -0.367 | -1.8
CCCCCCCCCCCCN1[C@@H](CC(=O)O)c2cc(F)ccc2S1(=O)=O | / | / | / | -1.5
Cc1nc(-c2cccc(NS(=O)(=O)c3cccc4ccccc34)c2)cs1 | / | -1.59 | / | -3.56
O=C(Cc1ccccc1)NC(Nc1ccccc1)C(Cl)(Cl)Cl (centres undefined) | / | -0.06 | / | -4.22*
O=C(Nc1ccccc1C(F)(F)F)c1ccc(CN2CCC(Cc3ccccc3)CC2)cc1 | / | 0.19 | / | -7.71*
Cc1oc2c(c1C(=O)c1ccccc1)C(=O)C(=O)c1ccccc1-2 | / | -2.22 | / | -5.05
Cc1ccc(/C=N/NC(=O)c2csc3c2CCCC3)cc1 | / | -0.12 | / | -4.88*
Cc1nc(C(=O)NC2CCOCC2)sc1C1(C)CC(c2cccc([N+](=O)[O-])c2)=NO1 (centres undefined) | / | / | / | -0.0928
CCc1cc2c(C)cc(=O)oc2cc1OC(=O)C1CCCN1C(=O)OC(C)(C)C (centres undefined) | 1.77 | / | -0.645 | -0.819
NC(=O)C1CCN(C(=O)COc2ccc(S(=O)(=O)NCc3ccccc3)cc2Cl)CC1 | / | 1.18 | / | /
Cc1ccsc1/C=N/NC(=O)CSCc1ccc(Cl)cc1 | / | -0.62 | / | -5.18*
COc1ccc(CCNC(=O)COC(=O)c2ccco2)cc1OC | 0.056 | 0.56 | -0.741 | -0.00561
Cc1cccc(C(=O)N2CCN(c3ccc([N+](=O)[O-])c(N4CCOCC4)c3)CC2)c1 | / | -1.61 | / | 3.75*
C[C@@H]1CC[C@@]2(O[C@@H](CCO)C[C@@H](O)[C@@H]2O)O1 | / | / | / | -0.0384
CC1CCCN(c2nc3c(c(=O)[nH]c(=O)n3C)n2CCCc2ccccc2)C1 (centres undefined) | 3.74 | / | -0.039 | -5.59*
Cc1cc(NC(=O)Cn2nnc3sc4c(c3c2=O)CCC(C(C)(C)C)C4)no1 (centres undefined) | -0.185 | 0.05 | 0.0226 | -7.33*
CCOC(=O)c1ccc(NC2=CC(=O)C(=O)c3ccccc32)cc1 | / | -4.33* | / | -0.0904
CC(CCc1ccccc1)NC(=O)CN1CCN(Cc2ccccc2)C1=O (centres undefined) | -0.672 | -0.56 | -0.444 | 0.13
CCCCSc1ncc(C(=O)OCC)c(N)n1 | / | -0.74 | / | -4.59*
Cc1ccc(C(CC(=O)NCc2ccco2)c2ccc(OC(C)C)cc2)cc1 (centres undefined) | / | -2.96 | / | -5.1*
COc1ccc(-c2nn3c(-c4ccco4)nnc3s2)cc1OC | 1.03 | 0.41 | 0.0203 | -1.11
CCOC(=O)C1=C(C)N(C)C(C)=C(C(=O)OCC)C1c1ccc(C(=O)OC)cc1 | / | -0.24 | / | -7.01*
CS(=O)(=O)N(CC(=O)Nc1ccccc1Sc1ccccc1)C1CCCCC1 | / | -1.04 | / | -5.88*
N#Cc1c(NC(=S)NC(=O)Cc2cccs2)sc2c1CCCCC2 | / | -0.91 | / | /
SMILES | M1 ag | Pyk2 oligo antag | M1 antagonist | Cav32 inh
Cc1ccc2nc(SCc3ccc([N+](=O)[O-])cc3)[nH]c2c1 | / | -0.83 | / | -5.8*
O=C(Cn1c(-c2cscn2)nc2ccccc21)Nc1ccc2ccccc2c1 | / | -2.6 | / | -4.8*
O=C(c1ccc(Cl)c(F)c1F)N1CCOCC1 | / | 0.33 | / | -0.476
Cc1noc(NS(=O)(=O)c2ccc(NC(=O)CCC3CCCCC3)cc2)c1C | -0.00994 | -0.81 | 0.346 | -0.288
O=c1c2c3nc4ccccc4nc3n(Cc3ccccc3)c2ncn1Cc1ccco1 | -0.797 | -0.3 | 0.454 | -3.19
CCOC(=O)C1=C(C)N=C2SCCC(=O)N2[C@@H]1/C=C/c1ccccc1 | / | -1.16 | / | -4.79*
COc1ccc(S(=O)(=O)Nc2ccccc2SC)cc1C | 0.569 | -1.47 | -0.811 | /
COc1ccc(/C(O)=C/C(=O)C(=O)NNC(=O)C(O)(c2ccccc2)c2ccccc2)cc1 | / | -0.15 | / | -9.67*
